Source: PubChem
BRCA1 expr act: increases BRCA1 expression | AID 624202 | Potency, µM (titrated, usually from 46.1 µM), inactives show at the highest dose activation, actives largely listed as activators | MCF7-BRCA1-FFLuc reporter, luminescence, 48 h; response scale: scaled: vehicle 0%, 10 µM genistein 100% | 380,000 compounds, 1.1% hits; note: potency is the fitted concentration of half-maximal effect; nearly all actives have a fitted effect of over 80% in size
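Luminescence from a BRCA1-driven firefly luciferase in MCF7 cells was the read-out, taken 15 min after substrate addition following 48 h compound exposure at 37 °C. Data were normalized to a 10 microM genistein control and DMSO vehicle.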
IL-2 act: IL-2 activation. IL-2 activation reporter assay, cell-based qHTS; stimulated with anti-CD3/CD4/CD28 beads; in transgenic mouse T cells. activation, % (series mostly up to about 46 µM). 360,000 compounds, 0.065% hits. AID 652025; in the data active = activation above about 50%; inconclusive = mostly about 30% to 49%; note: 0% is about no effect
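Unstimulated transgenic mouse T cells; 60-min compound exposure; bead-based TCR/CD4/CD28 stimulation; 18 h culture, 37 degrees C; dual fluorescence (EGFP, DsRed) plate cytometry.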
Nrf2 activator: Nrf2 pathway activation. AREc32 ARE-luciferase reporter (MCF7-derived line), luminescence, 24 h. Potency, µM (doses to about 46.1 µM), inactives show at the highest dose activation, usual class: activators. 410,000 compounds, 0.31% hits; note: potency is the fitted concentration of half-maximal effect; % of control where 0% means no effect; nearly all actives have a fitted effect of over 65% in size
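Steps: seed AREc32_Fluc cells (1000/well, 5% FBS OPTI-MEM); incubate overnight at 37 deg C; add 23 nL compound; incubate 24 hr; add Steady-Glo; hold 30 min RT; read luminescence.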
ELG1 DNA repair: blocks ELG1-dependent DNA repair in HEK293T cells. Potency, µM (highest dose often 46.1 µM), inactives show at the top dose activity change, negative = inhibition, most hits filed as inhibitors. 330,000 compounds, 2.3% hits. HEK293T ELG1-luciferase reporter, luminescence, 16 h; DNA damage induced by 5-fluorouridine; note: potency is the fitted concentration of half-maximal effect; % is set by controls: 0 for no effect and ±100 for the full control effect; nearly all actives have a fitted effect of over 55% in size
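Luminescence from the luciferase reporter, measured 30 min after ONE-Glo reagent at room temperature, was the read-out. Beforehand, 2,000 cells per well were exposed for 16 hr at 37 °C to 5-fluorouridine together with compound or vehicle.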
Numbers without * were called inactive; ? = inconclusive; nt = no result given. Sampled rows, rich in hits. Any-hit rate of the full collection: about 3.1%. Unless noted, calls come from the whole dose curve; as a rule, active = well fitted curve in the direction sought with a large enough effect; inconclusive = small, poorly fitted or top-dose-only effect, or another doubt; inactive = no such curve, though single readings can be large; an effect the other way counts as inactive or inconclusive.

SMILES	BRCA1 expr act	IL-2 act	Nrf2 activator	ELG1 DNA repair
COc1cccc(-c2nn(C)c3sc(C(=O)N4CCOCC4)cc23)c1	-22%	-1	6%	18µM*
CCn1c(=O)c2sccc2n2c(CCCC(=O)N3CCN(c4ccc(F)cc4)CC3)nnc12	nt	nt	0%	nt
Oc1ccc(Br)cc1-c1cc(-c2ccco2)[nH]n1	-81%	-2	3.5µM*	7%
Cc1ccc(S(=O)(=O)N(Cc2nc(-c3cccc(C)c3)no2)C2CCCCC2)cc1	nt	nt	4%	nt
C#CCNC(=O)c1cc(-c2ccccc2)sc1N	nt	-1	nt	nt
FC(F)(F)COc1nc(OCC(F)(F)F)nc(N2CCN(c3ccccc3)CC2)n1	-19%	8	0%	23µM*
COc1ccc(Cl)cc1NC(=O)C(C)N(C)Cc1ccc(C(F)(F)F)cc1 (stereo unspecified)	-39%	-3	3%	-23%
COc1ccc(NC(=S)Nc2ccccc2)cc1	2%	-1	0%	?
COc1ccc(NS(=O)(=O)c2cccc(NC(=O)C3=NN(c4ccccc4)C(=O)CC3)c2)cc1	-29%	0	4%	9.2µM*
Cc1cccc(-n2c(O)c(C=Nc3cc(O)ccc3C)c3ccccc3c2=O)n1	5%	6	5%	-16%
COc1ccc(C(CNC(=O)c2oc3ccc(OC)cc3c2C)N2CCCC2)cc1 (stereo unspecified)	-44%	-7	3%	-16%
CSc1ccc(CCNC(=O)c2sc3ncccc3c2-n2cccc2)cc1	nt	nt	6%	nt
COc1ccc(/C(N)=N/OC(=O)Cc2cccs2)cc1OC	41%	-3	5%	?
NC(=O)c1nc(-c2ccc(F)c(F)c2)nc2c1[nH]c(=O)n2-c1cccc(Cl)c1	nt	nt	3%	nt
CCN(CC(=O)Nc1cc(S(=O)(=O)N2CCOCC2)ccc1Cl)Cc1ccccc1	-61%	-1	0%	18µM*
CC1CCN(C2=C(NS(=O)(=O)c3ccccc3)C(=O)c3ccccc3C2=O)CC1	-2%	3	6%	-15%
O=C(N/N=C/c1cccnc1)c1ccccc1Cl	38%	0	3%	?
Cc1cc(/C=N/NC(=O)c2cccc([N+](=O)[O-])c2)c(C)n1-c1ccccc1	13µM*	2	6%	?
S=c1[nH]nc(-c2ccncc2)n1/N=C/C=C/c1ccco1	-51%	0	?	-2%
Clc1ccc(OCc2nc(-c3ccncc3)no2)cc1	11µM*	-1	0%	?
CCc1c(C(=O)c2ccc(Cl)cc2)oc2c(C)c3oc(=O)cc(C)c3cc12	-17%	0	4%	?
COc1cc(Cl)c(C)cc1NC(=O)Cn1cnc2sc(C)c(S(=O)(=O)N3CCCCC3)c2c1=O	nt	nt	6%	nt
CN(Cc1cc(-c2ccccc2)on1)C(=O)c1cc(COc2c(F)cccc2F)on1	11µM*	-1	1%	?
Cc1ccc(-n2nc3c(N4CCC(C(=O)NCc5cccc(F)c5)CC4)nnc(C)c3c2C)cc1	-69%	-1	3%	16µM*
CS(=O)(=O)N1CCN(c2nc3ccccc3s2)CC1	13µM*	-2	-1%	?
SMILES	BRCA1 expr act	IL-2 act	Nrf2 activator	ELG1 DNA repair
Cc1c(/C=N/NC(=O)CNc2ccccc2)c2ccccn2c1C(=O)c1ccncc1	-8%	-1	0%	18µM*
COc1ccc(C(=O)N/N=C\c2ccc(OC)c(COc3ccccc3Br)c2)c(OC)c1	-30%	-1	0%	8.2µM*
O=c1cc(NCc2ccccc2)c2ccccc2o1	-3%	-1	-1%	?
CC1CCCC(C)N1C(=O)c1cccc2c1-c1ccccc1/C2=N/O (stereo unspecified)	0%	-1	-1%	21µM*
O=C(Nc1cccnc1)c1ccc([N+](=O)[O-])s1	-43%	0	?	?
Cc1ccc2nc(Nc3ccc(Br)cc3)nc(-c3ccccc3)c2c1	nt	nt	0%	nt
O=C(Cc1ccccc1)Nc1nc2ccccc2s1	10µM*	1	4%	?
O=C1NC[C@H](Cc2ccccc2)N(C[C@@H]2CCCN2C[C@H](Cc2ccc(O)cc2)N2C[C@H](Cc3ccccc3)N(CC3CCCCCC3)C(=O)C2=O)C1=O	-68%	-1	-1%	nt
O=C(COc1ccc(Br)cc1Cl)NC(=S)Nc1ccccn1	?	-6	2%	?
O=C(CSc1ncc(-c2ccccc2)[nH]1)Nc1cccc(O)c1	20%	0	4%	16µM*
NC(=S)N/N=C/c1c(O)ccc2ccccc12	-70%	0	0%	13µM*
O=C1C(N2CCOCC2)=C(n2nnc3ccccc32)C(=O)c2ccccc21	-74%	0	-2%	2.6µM*
O=C(c1ccco1)N1CCN(Cc2ccccc2Br)CC1	16µM*	-1	5%	?
O=C(/C=C/c1ccco1)Nc1cccc(S(=O)(=O)N2CCOCC2)c1	10%	-1	5.6µM*	16%
COC(=O)c1c(N2C(=O)Nc3ccccc3N2O)sc(C)c1C	13%	1	0%	5%
CCC(=O)N1CCN(c2ccc(NC(=O)COc3ccccc3Cl)cc2)CC1	-45%	0	0%	18µM*
COc1ccc(S(=O)(=O)Nc2cc3c(cc2NCc2ccccc2)n(C)c(=O)n3C)cc1	nt	nt	11µM*	nt
CCCN1C(=O)c2ccccc2CC1(C)C(=O)NC1CCCCC1 (stereo unspecified)	nt	nt	-1%	nt
COc1ccc(Nc2nc(-c3ccccc3F)nc3ccccc23)cc1OC	-1%	-3	2%	23µM*
Cc1ccnc(NC(=O)c2ccc(Cl)c(S(=O)(=O)N3CCCCC3)c2)c1	51%	0	0%	3%
CCn1c(SCC(=O)N2c3ccccc3CCc3ccccc32)nc2c1c(=O)n(C)c(=O)n2C	0%	-2	0%	nt
CC1CCN(Cc2c(C(=O)N/N=C/c3cc(Cl)ccc3O)nnn2-c2nonc2N)CC1	-91%	-1	0%	2.1µM*
Cc1onc(-c2ccccc2Cl)c1C(=O)N1CCN(c2nc3ccccc3s2)CC1	-32%	0	0%	13µM*
O=C(c1noc2c1CCCC2)N1CCC(CO)(Cc2ccccc2Cl)CC1	-14%	0	4%	21µM*
CCCn1c(NCc2cccc(OC)c2OC)nc2ccccc21	45%	0	0%	?
COc1ccc(-c2nc3scc(CCNS(=O)(=O)c4cccs4)n3n2)cc1	nt	nt	3%	nt
COc1ccc(/C=C/C(=O)Nc2ccc(-c3nnc4n3CCCCC4)cc2)c(OC)c1	-4%	-4	0%	23µM*
O=C(CSc1nnc2ccccn12)Nc1ncc(Cl)cc1Cl	10µM*	-4	0%	?
Cc1cc(SCC(=O)Nc2ccc(C(F)(F)F)cc2)nc(=O)[nH]1	-3%	nt	-2%	nt
O=C(Nc1ccc(Cl)cc1)C1=Cc2cc(Cl)ccc2OC1	-28%	-1	18%	-13%
